# Laboratory results taken from PubChem BioAssay (NCI).
# Compounds without any hit were thinned out: in the full panel of roughly 79,000, 15% have a hit. A number with no mark means an inactive call. Cut-off read from the data, not from the text of the source: active = growth inhibition above about 70%; inactive = the rest.
# Experiment: NCI Yeast Anticancer Drug Screen. Data for the sgs1 mgt1 strain (AID 161);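 note: 0% = growth of cultures given vehicle only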
# Conditions: S. cerevisiae sgs1 mgt1 strain, at 50.0 µM, hits give high values
# Description: Growth inhibition of yeast strains with defined genetic alterations is measured as a screen for potential anti-cancer activity. Selected strains with alterations in DNA damage repair or cell cycle control were exposed to compounds and growth inhibition was measured relative to vehicle treated controls. The strain used in this assay is sgs1 mgt1
row,Compound,growth inhibition
1,O=C(c1cc2ccccc2s1)c1ccccc1Cc1cccc2ccccc12,31.2%
2,O=C(O)c1nc(Cl)c(Cl)[nH]c1=O,8.6%
3,CC(=O)NCc1cc([N+](=O)[O-])ccc1O,-0.8%
4,CCCCCCCCCCCNc1ncnc2[nH]ncc12,5.3%
5,O=[N+]([O-])c1ccc(-c2nc3ncncc3[nH]2)cc1,-0.75%
6,CN(C)c1ccc(Cc2ccc(N(C)C)c3cccnc23)c2ncccc12,13.7%
7,C=CCN(CC=C)/N=N/c1nc[nH]c1C(N)=O,14.7%
8,CCNC1=CC(=O)c2ncccc2C1=O,27.7%
9,O=C(OCc1ccccc1)C1(N2CN(C3(C(=O)OCc4ccccc4)CCCC3)CN(C3(C(=O)OCc4ccccc4)CCCC3)C2)CCCC1,2.25%
10,Nc1nc(=O)[nH]nc1SCc1ccccc1,1.05%
11,Cc1cccc(C(C)(C)C)c1NC(=O)C(=O)Cc1nc2ccccc2s1,5.6%
12,O=C(O)NC(c1ccccc1)C(NC(=O)c1ccccc1)c1ccccc1 (stereo not given),5.75%
13,S=c1[nH]nc2nc3c4ccccc4c4ccccc4c3nn12,10.3%
14,N=C(N=C(N)N)N1CCOCC1,9.75%
15,N#CCC1(O)c2ccccc2-c2ccccc21,8%
16,C/C=C(/C(=O)NC(N)=O)C(C)C,-20.1%
17,CC(=O)N=Cc1ccccc1O,-50.2%
18,CC(=O)Nc1ccc(OC(C)=O)cc1,3.55%
19,CCCCCC(C(C)=O)C(C)=O,-15.1%
20,O=C(Nc1ccc2ncccc2c1)Nc1ccc2ncccc2c1,4.2%

row,Compound,growth inhibition
1,CCSC1C(N=[N+]=[N-])C(CO)OC1n1cnc2c(N)ncnc21 (stereo not given),9.3%
2,O=C(O)c1ccc2ncc(-c3ccccc3)nc2c1,2.35%
3,Clc1ccc2sc(-c3ccccc3)nc2c1,-4.45%
4,CC1CCCNC1C (stereo not given),-11.1%
5,Cc1cc(Cl)nc2ccc([N+](=O)[O-])cc12,-5.35%
6,COc1cccc(N=NN2CCCC2)c1,17.8%
7,CN1C2C=CC(=O)C1C1C(=O)N(c3ccccc3)C(=O)C12 (stereo not given),54%
8,CSc1nc(NC2OC(COC(C)=O)C(OC(C)=O)C(OC(C)=O)C2OC(C)=O)c2c(n1)OCC2=O (stereo not given),-38%
9,Cc1csc2nc(-c3ccco3)nn12,4.55%
10,Nc1cccc(S(=O)(=O)Nc2c(N)nc(SCC(=O)O)[nH]c2=O)c1,-19.7%
11,CCC(=O)Oc1cc(C(C)(C)C)c(OC(=O)CC)cc1C(C)(C)C,10.6%
12,CCCCCCCCOc1ccc(Cl)cc1,-5.35%
13,Cc1cc(N(CCC#N)CCC#N)ccc1/C(N=Nc1cccc(Cl)c1)=N/NC(=O)c1cc(Cl)ccc1O,26.8%
14,CCCNc1nc(C)nc2[nH]c(Cc3ccccc3)c(C)c12,21.9%
15,C=C(CBr)CCCOCc1ccccc1,-7.15%
16,CCc1ccc(OC(=O)CCl)cc1,-21.6%
17,Cc1cc(C)c2[nH]c(=O)c(C)c(C)c2c1Br,-7.2%
18,CCOc1ccccc1NC(=O)C(=O)CC(=O)c1sc(Nc2nnc(-c3ccc(Cl)c(Cl)c3)o2)nc1C,21.1%
19,O=C1c2ccccc2C(=O)N1C1(C(=O)O)CCCC1,-7.65%
20,C/C(=C1\C(=O)Nc2ccccc21)c1cccnc1,-9.5%
